The supplement of paper PMC10849652
Targets with a hit are over-represented here; the source holds about 7,900 in all. About 0.6% of all pairs of compound and target were hits.

Tests used:
Test in all cases: log2 fold change, soluble protein after heating vs DMSO (PISA); higher = thermal stabilisation; K562 cells, 10 uM, 30 min; active = over 0.2 and 3.5 SD of the protein, either way, in both replicates (recomputed)
[1] = compound: NC(=O)Nc1cc(-c2cccc(F)c2)sc1C(=O)N[C@H]1CCCNC1
Outline: (§1)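 K562 cells at 2×10^6 cells/mL were treated with 10 μM compound for 30 min. Aliquots were heated for 3 min across 48°C-58°C, pooled, and extracted in PBS with 0.5% NP-40 at 4°C; soluble protein was the supernatant after 21,000xg for 90 min. Soluble protein was quantified by TMTpro 16plex LC-MS/MS with channel sums equalised, and reported as log2 fold change in thermal stability against DMSO controls, with values from duplicates.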

[2] = compound: NC(=O)c1cnc(N[C@@H]2CCCC[C@@H]2N)nc1Nc1cccc(-n2nccn2)c1
Outline: as §1

[3] = compound: NC1(c2ccc(-c3nc4ccn5c(=O)[nH]nc5c4cc3-c3ccccc3)cc2)CCC1
Outline: as §1

[4] = compound: NCC(=O)Nc1ccc(-n2nc(C(F)(F)F)cc2-c2ccc3c(ccc4ccccc43)c2)cc1
Outline: as §1

entinostat = compound: Nc1ccccc1NC(=O)c1ccc(CNC(=O)OCc2cccnc2)cc1 [entinostat]
Outline: as §1

vorinostat = compound: O=C(CCCCCCC(=O)Nc1ccccc1)NO [vorinostat]
Outline: as §1

citarinostat = compound: O=C(CCCCCCNC(=O)c1cnc(N(c2ccccc2)c2ccccc2Cl)nc1)NO [citarinostat]
Outline: as §1

silmitasertib = compound: O=C(O)c1ccc2c(c1)nc(Nc1cccc(Cl)c1)c1ccncc12 [silmitasertib]
Outline: as §1

[5] = compound: O=C1NC(=O)C(c2cnc3ccccn23)=C1c1cn2c3c(cc(F)cc13)CN(C(=O)N1CCCCC1)CC2
Outline: as §1

[6] = compound: c1cc(OCCN2CCCCC2)cc(-c2n[nH]c3ccc(-c4nnc[nH]4)cc23)c1
Outline: as §1

entospletinib = compound: c1cn2cc(-c3ccc4cn[nH]c4c3)nc(Nc3ccc(N4CCOCC4)cc3)c2n1 [entospletinib]
Outline: as §1

Measured: log2 fold change

RAB5C isoform 2 (UniProt P51148)
inactive: [1] 0.092 | [2] 0.041 | [3] 0.017 | [4] 0.051 | entinostat 0.007 | vorinostat -0.001 | citarinostat -0.004 | silmitasertib -0.009 | [5] 0.049 | [6] -0.028 | entospletinib -0.006

RARS2 (UniProt Q5T160)
Sequence of UniProt Q5T160 (Q5T160 whole entry, looked up): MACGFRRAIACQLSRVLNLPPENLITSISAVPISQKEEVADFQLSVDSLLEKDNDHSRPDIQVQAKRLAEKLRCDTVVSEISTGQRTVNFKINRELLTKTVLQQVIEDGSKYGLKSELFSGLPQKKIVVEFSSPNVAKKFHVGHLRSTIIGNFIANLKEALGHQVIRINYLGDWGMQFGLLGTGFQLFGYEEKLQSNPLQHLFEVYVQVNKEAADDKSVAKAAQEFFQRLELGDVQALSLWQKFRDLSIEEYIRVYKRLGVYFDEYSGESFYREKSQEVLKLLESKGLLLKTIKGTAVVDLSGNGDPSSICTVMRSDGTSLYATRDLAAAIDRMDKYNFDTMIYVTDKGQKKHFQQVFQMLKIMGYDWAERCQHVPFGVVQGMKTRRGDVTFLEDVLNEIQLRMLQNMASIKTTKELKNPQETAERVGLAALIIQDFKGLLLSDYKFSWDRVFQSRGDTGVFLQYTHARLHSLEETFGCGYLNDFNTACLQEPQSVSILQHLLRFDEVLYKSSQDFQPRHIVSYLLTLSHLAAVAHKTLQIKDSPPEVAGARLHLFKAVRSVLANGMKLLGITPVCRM
inactive: [1] 0.042 | [2] -0.035 | [3] -0.182 | [4] -0.043 | entinostat 0.03 | vorinostat 0.029 | citarinostat 0.048 | silmitasertib 0.006 | [5] -0.022 | [6] -0.053 | entospletinib 0

RBBP6 (UniProt Q7Z6E9)
inactive: [1] 0.028 | [2] -0.107 | [3] 0.089 | [4] -0.017 | entinostat -0.011 | vorinostat 0.081 | citarinostat 0.099 | silmitasertib 0.207 | [5] 0.112 | [6] -0.013 | entospletinib 0.077

RPS3A (UniProt P61247)
inactive: [1] 0.01 | [2] 0.084 | [3] 0.164 | [4] 0.035 | entinostat -0.04 | vorinostat 0.041 | citarinostat -0.071 | silmitasertib 0.017 | [5] 0.088 | [6] -0.131 | entospletinib 0.082

SLC12A9 (UniProt Q9BXP2)
inactive: [1] 0.05 | [2] -0.142 | [4] -0.03 | entinostat 0.021 | vorinostat 0.027 | citarinostat 0.035 | silmitasertib 0.017 | [5] -0.081 | [6] -0.062 | entospletinib -0.021
active: [3] -0.313

RTN4IP1 (UniProt Q8WWV3)
Sequence of UniProt Q8WWV3 (Q8WWV3 whole entry, looked up): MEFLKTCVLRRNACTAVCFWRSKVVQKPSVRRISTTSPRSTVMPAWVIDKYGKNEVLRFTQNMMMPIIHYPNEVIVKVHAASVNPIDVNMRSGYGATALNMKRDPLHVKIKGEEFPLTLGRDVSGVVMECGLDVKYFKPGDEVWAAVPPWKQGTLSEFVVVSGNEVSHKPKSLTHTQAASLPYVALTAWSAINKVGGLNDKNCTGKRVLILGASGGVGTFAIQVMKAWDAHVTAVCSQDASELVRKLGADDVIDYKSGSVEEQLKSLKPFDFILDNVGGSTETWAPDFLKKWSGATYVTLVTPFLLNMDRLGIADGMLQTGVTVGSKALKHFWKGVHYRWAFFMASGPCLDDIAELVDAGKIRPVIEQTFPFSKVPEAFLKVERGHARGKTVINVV
inactive: [1] -0.057 | [2] -0.218 | [3] -0.085 | [4] -0.024 | entinostat 0.009 | vorinostat 0.111 | citarinostat 0.316 | silmitasertib 0.069 | [5] 0.079 | [6] -0.198 | entospletinib -0.003

RPP14 (UniProt O95059)
Sequence of UniProt O95059 (O95059 whole entry, looked up): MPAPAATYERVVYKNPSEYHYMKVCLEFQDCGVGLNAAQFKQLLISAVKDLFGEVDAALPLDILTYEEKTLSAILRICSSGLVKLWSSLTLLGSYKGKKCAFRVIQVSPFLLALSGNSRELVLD
inactive: [1] 0.063 | [2] -0.006 | [3] -0.003 | [4] 0.138 | entinostat -0.065 | vorinostat -0.033 | citarinostat 0.051 | silmitasertib 0.06 | [5] 0.027 | [6] -0.107 | entospletinib -0.066

SH3PXD2B (UniProt A1X283)
inactive: [1] 0.066 | [2] 0.248 | [3] -0.082 | [4] 0.052 | entinostat -0.056 | vorinostat -0.128 | citarinostat 0.032 | silmitasertib -0.108 | [5] 0.009 | [6] 0.026 | entospletinib -0.131

RRP12 (UniProt Q5JTH9)
inactive: [1] 0.062 | [2] 0.188 | [3] 0.089 | [4] 0.051 | entinostat 0.081 | vorinostat 0.072 | citarinostat -0.064 | silmitasertib 0.121 | [5] 0.119 | [6] 0.216 | entospletinib -0.132

RIOK2 (UniProt Q9BVS4)
active: [2] 0.351
inactive: [1] -0.008 | [3] 0.04 | [4] 0.027 | entinostat -0.041 | vorinostat -0.044 | citarinostat -0.067 | silmitasertib 0.018 | [5] 0.086 | [6] -0.071 | entospletinib 0.105

ROR2 (UniProt Q01974)
inactive: [1] -0.007 | [2] -0.01 | [3] -0.03 | [4] -0.04 | entinostat 0.004 | vorinostat 0.003 | citarinostat 0.078 | silmitasertib -0.027 | [5] 0.012 | [6] -0.151 | entospletinib -0.025

RNF220 (UniProt Q5VTB9)
Sequence of UniProt Q5VTB9 (Q5VTB9 whole entry, looked up): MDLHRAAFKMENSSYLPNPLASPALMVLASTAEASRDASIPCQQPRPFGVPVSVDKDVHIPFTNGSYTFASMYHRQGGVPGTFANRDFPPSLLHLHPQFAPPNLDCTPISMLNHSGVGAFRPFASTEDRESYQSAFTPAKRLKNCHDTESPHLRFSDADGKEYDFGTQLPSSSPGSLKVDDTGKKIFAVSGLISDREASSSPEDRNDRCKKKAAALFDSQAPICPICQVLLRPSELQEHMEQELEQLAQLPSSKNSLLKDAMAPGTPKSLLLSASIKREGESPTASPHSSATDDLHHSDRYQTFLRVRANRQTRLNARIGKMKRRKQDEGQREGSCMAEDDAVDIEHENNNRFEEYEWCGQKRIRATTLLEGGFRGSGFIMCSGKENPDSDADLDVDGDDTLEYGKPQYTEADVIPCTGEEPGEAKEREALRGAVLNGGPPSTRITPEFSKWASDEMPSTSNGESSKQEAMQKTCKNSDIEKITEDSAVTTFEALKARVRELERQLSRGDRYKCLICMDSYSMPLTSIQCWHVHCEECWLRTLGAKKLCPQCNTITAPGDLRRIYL
inactive: [1] 0.01 | [2] -0.019 | [3] -0.002 | [4] -0.06 | entinostat -0.037 | vorinostat 0.052 | citarinostat 0.043 | silmitasertib 0.025 | [5] -0.075 | [6] -0.038 | entospletinib -0.021

RARS (UniProt P54136)
inactive: [1] 0.098 | [2] -0.076 | [3] 0.032 | [4] -0.01 | entinostat 0.041 | vorinostat 0.115 | citarinostat 0.028 | silmitasertib 0.107 | [5] 0.325 | [6] -0.135 | entospletinib 0.165

RDH13 (UniProt Q8NBN7)
Sequence of UniProt Q8NBN7 (Q8NBN7 whole entry, looked up): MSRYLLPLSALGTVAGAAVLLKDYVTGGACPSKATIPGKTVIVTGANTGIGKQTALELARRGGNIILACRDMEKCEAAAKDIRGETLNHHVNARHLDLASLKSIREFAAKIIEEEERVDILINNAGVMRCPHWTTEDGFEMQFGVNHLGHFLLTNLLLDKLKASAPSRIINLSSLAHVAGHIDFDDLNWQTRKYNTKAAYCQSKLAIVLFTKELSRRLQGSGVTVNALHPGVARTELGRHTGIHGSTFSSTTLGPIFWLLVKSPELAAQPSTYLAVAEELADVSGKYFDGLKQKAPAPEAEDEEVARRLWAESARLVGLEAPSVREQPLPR
inactive: [1] -0.038 | [2] -0.049 | [3] -0.064 | [4] -0.055 | entinostat -0.032 | vorinostat 0.002 | citarinostat 0.029 | silmitasertib -0.013 | [5] -0.029 | [6] -0.02 | entospletinib -0.009

RBM22 (UniProt Q9NW64)
inactive: [1] -0.027 | [2] -0.004 | [3] 0.032 | [4] -0.049 | entinostat -0.008 | vorinostat -0.009 | citarinostat -0.038 | silmitasertib 0.119 | [5] -0.063 | [6] -0.043 | entospletinib -0.015

SCAF11 (UniProt Q99590)
Sequence of UniProt Q99590 (Q99590 whole entry, looked up): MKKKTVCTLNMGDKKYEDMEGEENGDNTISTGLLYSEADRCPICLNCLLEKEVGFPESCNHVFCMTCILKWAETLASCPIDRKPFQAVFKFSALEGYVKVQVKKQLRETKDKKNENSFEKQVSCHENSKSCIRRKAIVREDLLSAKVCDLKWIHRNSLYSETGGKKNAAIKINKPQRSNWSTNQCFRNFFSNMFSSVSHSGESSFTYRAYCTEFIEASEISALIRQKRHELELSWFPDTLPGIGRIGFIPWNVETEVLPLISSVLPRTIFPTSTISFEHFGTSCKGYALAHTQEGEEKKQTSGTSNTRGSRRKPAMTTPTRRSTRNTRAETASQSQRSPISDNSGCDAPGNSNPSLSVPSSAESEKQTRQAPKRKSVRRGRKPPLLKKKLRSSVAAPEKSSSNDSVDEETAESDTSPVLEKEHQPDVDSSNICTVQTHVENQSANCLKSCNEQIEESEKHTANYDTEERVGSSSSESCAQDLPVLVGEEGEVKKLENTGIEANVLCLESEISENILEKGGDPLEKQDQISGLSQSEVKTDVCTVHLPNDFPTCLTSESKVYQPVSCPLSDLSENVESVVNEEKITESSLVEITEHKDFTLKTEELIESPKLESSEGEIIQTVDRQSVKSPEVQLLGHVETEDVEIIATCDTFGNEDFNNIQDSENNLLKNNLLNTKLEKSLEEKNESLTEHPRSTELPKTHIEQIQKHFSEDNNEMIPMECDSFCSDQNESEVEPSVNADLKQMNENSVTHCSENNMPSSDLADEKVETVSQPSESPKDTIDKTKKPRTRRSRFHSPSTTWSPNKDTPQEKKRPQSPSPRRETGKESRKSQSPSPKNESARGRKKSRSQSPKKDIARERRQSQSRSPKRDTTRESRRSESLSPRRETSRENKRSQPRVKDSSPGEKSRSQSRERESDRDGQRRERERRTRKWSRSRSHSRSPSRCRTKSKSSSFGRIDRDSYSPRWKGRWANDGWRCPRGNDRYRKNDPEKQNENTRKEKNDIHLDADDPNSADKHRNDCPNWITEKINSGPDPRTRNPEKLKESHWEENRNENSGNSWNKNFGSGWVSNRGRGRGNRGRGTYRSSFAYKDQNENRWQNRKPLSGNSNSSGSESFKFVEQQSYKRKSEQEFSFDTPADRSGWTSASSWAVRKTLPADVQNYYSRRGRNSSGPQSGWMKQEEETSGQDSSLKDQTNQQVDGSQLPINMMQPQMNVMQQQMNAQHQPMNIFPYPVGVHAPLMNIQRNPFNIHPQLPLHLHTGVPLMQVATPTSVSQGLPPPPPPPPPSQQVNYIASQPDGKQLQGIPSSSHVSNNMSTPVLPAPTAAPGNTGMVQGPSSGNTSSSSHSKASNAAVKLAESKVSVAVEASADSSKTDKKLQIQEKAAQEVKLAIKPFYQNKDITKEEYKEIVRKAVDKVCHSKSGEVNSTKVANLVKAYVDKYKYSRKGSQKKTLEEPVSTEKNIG
inactive: [1] 0.019 | [2] 0.073 | [3] 0.129 | [4] -0.003 | entinostat -0.054 | vorinostat 0.12 | citarinostat -0.13 | silmitasertib -0.038 | [5] 0.147 | [6] -0.29 | entospletinib 0.185

RSRC2 (UniProt Q7L4I2)
inactive: [1] -0.05 | [2] 0.111 | [3] -0.001 | [4] -0.019 | entinostat -0.01 | vorinostat -0.029 | citarinostat 0.038 | silmitasertib -0.13 | [5] 0.023 | [6] -0.034 | entospletinib 0.019

SH3GLB2 (UniProt Q9NR46)
inactive: [1] -0.105 | [2] -0.13 | [3] -0.163 | [4] 0.004 | entinostat 0.069 | vorinostat 0.081 | citarinostat 0.059 | silmitasertib 0.015 | [5] -0.028 | [6] -0.13 | entospletinib 0.034

RBM4 (UniProt Q9BWF3)
inactive: [1] 0.015 | [2] -0.031 | [3] -0.017 | [4] -0.033 | entinostat 0.023 | vorinostat 0.06 | citarinostat -0.015 | silmitasertib 0.095 | [5] -0.002 | [6] -0.092 | entospletinib 0.077

SEC31A (UniProt O94979)
inactive: [1] -0.078 | [2] -0.024 | [3] -0.022 | [4] -0.099 | entinostat 0.041 | vorinostat 0.003 | citarinostat 0.042 | silmitasertib 0.063 | [5] -0.048 | [6] 0.07 | entospletinib -0.119

RAB3IL1 (UniProt Q8TBN0)
inactive: [1] 0.041 | [2] -0.011 | [3] -0.025 | [4] -0.046 | entinostat -0.019 | vorinostat -0.032 | citarinostat 0.035 | silmitasertib 0.053 | [5] -0.038 | [6] 0.008 | entospletinib 0.005

SHCBP1 (UniProt Q8NEM2)
inactive: [1] 0.01 | [2] -0.017 | [3] -0.107 | [4] -0.08 | entinostat -0.063 | vorinostat 0.039 | citarinostat 0.136 | silmitasertib 0.025 | [5] -0.087 | [6] -0.091 | entospletinib 0.039

RRP36 (UniProt Q96EU6)
inactive: [1] 0.115 | [2] 0.108 | [3] 0.271 | [4] 0.098 | entinostat -0.073 | vorinostat -0.024 | citarinostat -0.04 | silmitasertib 0.143 | [5] 0.264 | [6] -0.118 | entospletinib 0.118

RCOR1 (UniProt Q9UKL0)
inactive: [1] 0.035 | [2] -0.104 | [3] -0.03 | [4] -0.133 | entinostat 0.189 | vorinostat 0.082 | citarinostat 0.007 | silmitasertib 0.016 | [5] -0.043 | [6] -0.103 | entospletinib 0.002

SEC23A (UniProt Q15436)
inactive: [1] -0.004 | [2] 0.064 | [3] -0.066 | [4] -0.015 | entinostat -0.035 | vorinostat -0.02 | citarinostat -0.044 | silmitasertib 0.011 | [5] 0.024 | [6] -0.097 | entospletinib 0.106

RPL38 (UniProt P63173)
inactive: [1] -0.005 | [2] 0.022 | [3] 0.09 | [4] 0.024 | entinostat -0.022 | vorinostat 0.002 | citarinostat -0.003 | silmitasertib -0.008 | [5] 0 | [6] -0.094 | entospletinib -0.014

RAB3GAP2 (UniProt Q9H2M9)
Sequence of UniProt Q9H2M9 (Q9H2M9 whole entry, looked up): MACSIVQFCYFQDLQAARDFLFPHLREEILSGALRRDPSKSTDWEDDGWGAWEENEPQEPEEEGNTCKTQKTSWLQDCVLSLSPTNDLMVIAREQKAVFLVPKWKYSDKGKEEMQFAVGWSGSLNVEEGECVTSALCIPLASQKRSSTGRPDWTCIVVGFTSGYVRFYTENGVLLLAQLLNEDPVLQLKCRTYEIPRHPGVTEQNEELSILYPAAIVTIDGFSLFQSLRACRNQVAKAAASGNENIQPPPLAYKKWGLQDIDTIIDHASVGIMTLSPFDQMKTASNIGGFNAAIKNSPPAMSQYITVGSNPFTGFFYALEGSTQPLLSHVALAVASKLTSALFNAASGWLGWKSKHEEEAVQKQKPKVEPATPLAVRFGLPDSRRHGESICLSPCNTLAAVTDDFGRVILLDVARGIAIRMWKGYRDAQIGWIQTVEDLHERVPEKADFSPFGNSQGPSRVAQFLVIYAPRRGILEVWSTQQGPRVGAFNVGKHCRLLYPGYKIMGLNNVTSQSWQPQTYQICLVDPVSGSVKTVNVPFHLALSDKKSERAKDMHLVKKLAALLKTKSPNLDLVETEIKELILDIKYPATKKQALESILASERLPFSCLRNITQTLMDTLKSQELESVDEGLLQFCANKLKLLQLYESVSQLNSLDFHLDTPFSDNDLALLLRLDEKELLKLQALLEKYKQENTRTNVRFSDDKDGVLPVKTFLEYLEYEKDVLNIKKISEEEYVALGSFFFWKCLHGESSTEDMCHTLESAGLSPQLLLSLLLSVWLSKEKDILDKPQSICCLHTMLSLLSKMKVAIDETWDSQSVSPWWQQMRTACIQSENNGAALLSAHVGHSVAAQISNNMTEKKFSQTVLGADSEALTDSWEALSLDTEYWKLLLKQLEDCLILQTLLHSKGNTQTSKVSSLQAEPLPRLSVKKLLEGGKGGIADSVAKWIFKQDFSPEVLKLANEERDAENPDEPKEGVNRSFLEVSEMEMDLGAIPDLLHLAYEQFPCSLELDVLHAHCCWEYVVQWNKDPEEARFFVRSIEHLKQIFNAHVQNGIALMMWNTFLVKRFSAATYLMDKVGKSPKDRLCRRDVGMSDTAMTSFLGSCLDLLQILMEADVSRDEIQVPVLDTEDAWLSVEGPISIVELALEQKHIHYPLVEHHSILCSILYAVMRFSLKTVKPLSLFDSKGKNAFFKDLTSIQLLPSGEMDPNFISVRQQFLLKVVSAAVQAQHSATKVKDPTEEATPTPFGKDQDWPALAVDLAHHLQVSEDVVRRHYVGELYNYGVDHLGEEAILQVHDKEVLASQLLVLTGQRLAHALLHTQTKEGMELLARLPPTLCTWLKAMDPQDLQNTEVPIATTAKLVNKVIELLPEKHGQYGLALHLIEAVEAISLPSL
inactive: [1] -0.049 | [2] -0.067 | [3] -0.089 | [4] -0.04 | entinostat 0.057 | vorinostat 0.106 | citarinostat 0.089 | silmitasertib 0.095 | [5] 0.099 | [6] -0.065 | entospletinib 0.091
